Assay outcomes (PubChem BioAssay)
FMDV antiviral: antivirals against foot and mouth disease virus | Potency, µM (series often up to 57.9 µM), for the others: at the top dose activity change, negative = inhibition, most hits filed as inhibitors | AID 1159524 | FMDV antiviral cell-based qHTS | 410,000 tested, 1.2% active; calls by dose curve; tested in HEK293T cells; further: read-out not given here; potency means the concentration at half of the fitted maximal effect; on the % scale 0 is the no-effect control and ±100 the full control effect; nearly all actives have a fitted effect of over 45% in size
SARS PLpro yeast: SARS-CoV PLP inhibition in yeast; S. cerevisiae expressing SARS-CoV PLpro, growth rescue; Potency, µM (top dose mostly 32.9 µM), without a hit: top-dose activity, positive = growth rescue, usual class: activators; 330,000 tested, 0.19% active; calls by dose curve; further: potency means the concentration at half of the fitted maximal effect; 0% is about no effect; nearly all actives have a fitted effect of over 55% in size
HCV inhibitor: blocks hepatitis C virus | Huh7.5.1 HCVcc-Cre infection, luciferase reporter, 44 h | Potency, µM (titrated, usually from 41.8 µM), for inactives: at the top dose activity change, negative = inhibition, hits mostly inhibitors | 340,000 tested, 3.4% active; active means well fitted inhibition curve with a large enough effect; inconclusive means small, poorly fitted or top-dose-only effect, or another doubt; inactive means no such curve, though single readings can be large or run the other way; further: potency means the concentration at half of the fitted maximal effect; on the % scale 0 is the no-effect control and ±100 the full control effect
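Luciferase read-out (15 sec integration) after a 15 min room-temperature substrate step quantifies HCVcc-Cre infection. Cells, 1,000 per well, had compound added 4 h post-plating, then virus at ~0.5 moi, and were cultured 44 h.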
HCMV inh: blocks human cytomegalovirus replication | HFF cells, HCMV-luciferase reporter, 72 h; hits give low values | activity change, negative = inhibition, % at 57.5 µM | 410,000 tested, 4.5% active | AID 1259415; in the data active means activity change below about -60%; inconclusive means no clear call, values can overlap the other calls; inactive means above about -39%; further: on the % scale 0 is the no-effect control and ±100 the full control effect
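Cell-based, HFFs, 1000 cells/well, 16 h 37C; cpds in DMSO + HCMV-luc, MOI 1 PFU/cell; 72 h 37C; OneGlo luminescence after 5 min RT; norm. to buffer vs Salinomycin 10uM.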
Marburg entry inh: Marburg virus entry inhibition; Marburg virus pseudotyped entry inhibition, cell reporter; Potency, µM (top dose mostly 37.8 µM), without a hit: at the highest dose activity change, negative = inhibition, most hits filed as inhibitors; 300,000 tested, 1.8% active; calls by dose curve; tested in HEK293 cells; further: potency means the concentration at half of the fitted maximal effect; on the % scale 0 is the no-effect control and ±100 the full control effect
LASV entry inh: inhibitors of Lassa virus binding or cell entry. 300,000 tested, 1.2% active. Lassa virus pseudotype entry inhibition, cell reporter. Potency, µM (series often up to 37.9 µM), for the others: at the highest dose activity change, negative = inhibition, usual class: inhibitors; calls by dose curve; tested in HEK293 cells; further: potency means the concentration at half of the fitted maximal effect; on the % scale 0 is the no-effect control and ±100 the full control effect; nearly all actives have a fitted effect of over 50% in size
The depositor's hits bear a star; u = inconclusive; x = no result shown; [ ] = another dose, or the depositor's remark. In the library only some 8% were active in any assay of this set; here they are far more common.

SMILES	FMDV antiviral	SARS PLpro yeast	HCV inhibitor	HCMV inh	Marburg entry inh	LASV entry inh
COc1ccccc1-n1cnc2c(c1=O)c1nc3ccccc3nc1n2CCc1ccccc1	-28%	-11%	4%	u	20%	17%
COc1cc(C=NCc2ccccc2)ccc1O	-8%	x	x	14	x	x
Cc1cccc(Cn2ccn(Cc3ccc(Cl)cc3)c(=O)c2=O)c1	-2%	x	x	-62*	x	0%[46.1 µM]
Fc1ccc(N2CCN(c3ncnc4c3nc3n4CCCCC3)CC2)cc1	25µM*	x	x	-24	x	-9%[46.1 µM]
N#Cc1cc2c(nc1SCC(O)CS(=O)(=O)Cc1ccc(Cl)cc1)CCCC2 (centres undefined)	x	3%	u	-64*	-14%	-33%
COc1ccc(CNN2CCCCC2C(=O)Nc2ccc(OC)c(OCC(C)C)c2)cc1OC (centres undefined)	-27%	0%	-13%	0	x	x
O=P1(c2ccccc2)Nc2ccccc2N1c1ccccc1 (centres undefined)	-5%	x	-2%	-64*	-24%[46.1 µM]	2%[46.1 µM]
COc1cc(C(=O)N(C)CCOc2ccccc2)ccc1OCC(=O)Nc1cccc(C(F)(F)F)c1	u	x	2.8µM*	-69*	u	-29%
CCC(C)NS(=O)(=O)c1ccc(S(=O)(=O)N(CCc2ccc(OC)c(OC)c2)Cc2cccs2)cc1 (centres undefined)	-26%	0%	11µM*	-64*	3.5µM*	u
O=C(Nc1ccc2ccccc2c1)c1cn(-c2ccccc2)nc1-c1cccs1	0%	-2%	u	-60*	u	u
CCOc1ccccc1-n1ccnc(NCc2ccc(F)cc2)c1=O	-9%	x	x	17	x	24%[46.1 µM]
Cc1cc(C)c2sc(N(CCCN(C)C)C(=O)c3ccc(Br)s3)nc2c1	u	-13%	13µM*	-39	x	x
COc1cccc(-c2ccnc(-n3ncc(C(=O)NCC(C)(C)CN(C)C)c3C)n2)c1	-13%	x	x	x	x	x
COc1cc(C(=O)Nc2cccc(C)n2)ccc1OCC(=O)N1CCOCC1	-13%	1%	4%	0	x	x
CCOc1ccccc1C(=O)OCC(=O)Nc1cccc(S(=O)(=O)N2CCCC2)c1	u	-5%	5%	0	x	x
COc1ccccc1N1CCN(CCCCNS(=O)(=O)c2cccc3c(N(C)C)cccc23)CC1	x	x	x	x	7.1µM*	15µM*
CSCCC(NC(=O)c1ccccc1Br)C(=O)N1CCN(C/C=C/c2ccccc2)CC1 (centres undefined)	-29%	x	u	-83*	x	x
Cc1cc(C2CCCCC2)n(O)c(=O)c1	-28%	x	u	-78*	x	x
CC1CCN(S(=O)(=O)c2ccc3c(c2)c(=O)c(C(=O)NC(C)c2ccccc2)cn3C)CC1 (centres undefined)	-15%	x	x	-10	4%[46.1 µM]	18%[46.1 µM]
Cc1nc2c(c(C)c1CCC(=O)NCc1ccc(Cl)cc1)c(=O)n(C)c(=O)n2C	-8%	x	x	8	9%[46.1 µM]	u
O=C(COc1ccccc1)Nc1nc(-c2cccnc2)cs1	-14%	0%	-12%	0	x	x
O=C(CNC(c1ccccc1)c1ccccc1)Nc1ccccc1-c1ccccc1	u	-1%	u	-71*	u	u
COc1cc(/C=C/C(=O)/C=C(O)/C=C/c2ccc(O)c(OC)c2)ccc1O	u	4%	u	-67*	x	x
CC(C)c1c(C(=O)NCc2cccnc2)cnn1-c1nccc(-c2cccs2)n1	-17%	x	x	x	x	x
Cc1cccc(N2CCN(C(=O)C3CCN(c4nnc(-n5cccc5)s4)CC3)CC2C)c1 (centres undefined)	16µM*	-14%	u	-5	22%	-17%
SMILES	FMDV antiviral	SARS PLpro yeast	HCV inhibitor	HCMV inh	Marburg entry inh	LASV entry inh
Cn1nccc1C(=O)N/N=C/c1c(O)ccc2ccccc12	46%	-7%	0.89µM*	-99*	x	x
CCN(CC)CCCNC(=O)c1sc2nc3n(c(=O)c2c1C)CCCCC3	-17%	x	x	-15	x	1%[46.1 µM]
O=C(CN1C(=O)COc2ccc(S(=O)(=O)NC3CCCC3)cc21)Nc1ccc(Cl)cc1F	38%	x	x	7	x	-23%[46.1 µM]
COC(=O)CCCCCCCC(=O)Nc1nnc(C(F)(F)F)s1	-22%	0%	-19%	9	u	28%
COc1cc(C(O)c2nc(-c3ccc(C)c(C)c3)cs2)ccc1F (centres undefined)	-11%	x	x	-23	x	x
N=c1c2c(-c3ccccc3)c(-c3ccccc3)n(Cc3ccco3)c2ncn1Cc1ccccc1	-9%	-19%	-19%	-1	-8%	1%
CCC(Sc1nc(C)cc(C)n1)C(=O)Nc1cc(C)on1 (centres undefined)	-6%	1%	-8%	u	5%[46.1 µM]	-3%[46.1 µM]
O=C1Nc2cc(C(=O)NCCCN3CCOCC3)ccc2S/C1=C/c1ccccc1F	u	-2%	8.9µM*	-28	x	x
O=C(c1cccc(S(=O)(=O)Nc2ccccc2Cl)c1)N1CCN(c2ccccc2O)CC1	4%	-6%[6.58 µM]	27%	-30	x	x
CC1CCN(S(=O)(=O)c2cn(CC(=O)N3CCN(c4cccc(C(F)(F)F)c4)CC3)cn2)CC1	u	-2%	11µM*	x	x	x
CN(C)[C@@H]1C(=O)C(C(N)=O)=C(O)[C@@]2(O)C(=O)C3=C(O)c4c(O)ccc(Cl)c4[C@@](C)(O)[C@H]3C[C@@H]12	u	0%	0.89µM*	37	x	x
C[n+]1c(-c2ccccc2)sc2ccccc21	-2%	-5%	-17%	-22	x	x
CC(C)CCNC(=O)COc1ccc(N(C)S(=O)(=O)c2ccc(F)cc2)cc1	-6%	2%	-7%	-87*	u	u
O=C(N/N=C1\CC2CC=CC12)c1ccc(O)cc1 (centres undefined)	-8%	2%	1%	-28	1%[46.1 µM]	u
O=C(Nc1ccc(S(=O)(=O)N2CCCCC2)cc1)c1ccc(Cl)nc1	40µM*	0%	u	-75*	x	x
COc1ccc(Cn2c(O)c(C=NCCN3CCOCC3)c(=O)[nH]c2=O)cc1	-1%	-7%	15%	-1	2%	u
C=C1CN2C(=NC(c3ccccc3)C(C(=O)OC)=C2C)O1 (centres undefined)	x	x	x	x	0%[14.2 µM]	x
S=C(NCc1ccc2c(c1)OCO2)Nc1ccc2nsnc2c1	34%	-5%	u	-66*	-36%[46.1 µM]	19%
Cc1nc2ccccc2c2oc(C(=O)NCCN3CCCCC3C)cc12 (centres undefined)	-21%	u	u	5	21µM*	6%
